Screens: PubChem BioAssay, National Center for Advancing Translational Sciences (NCATS)
D3 antag: qHTS of D3 Dopamine Receptor Antagonist: qHTS; D(3) dopamine receptor (Homo sapiens), P35462; D3R cells, DiscoveRx beta-arrestin luminescence, antagonist mode; stronger effect = lower value; max response, negative = inhibition, %; hit rate 2.5% among 360,000; AID 652054, 2013; in the data active = max response below about -50%; inconclusive = no clear call, values can overlap the other calls; note: % is set by controls: 0 for no effect and ±100 for the full control effect
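Cells expressing the human receptor were seeded at 1500 cells/well, incubated overnight at 37 degrees C in 5% CO2, then exposed to library compounds with dopamine controls for 90 minutes at 37 degrees C before luminescent detection.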
D3 ag: qHTS of D3 Dopamine Receptor Agonist: qHTS | D3R DiscoveRx beta-arrestin cells, luminescence, 90 min | max activation, % | hit rate 0.58% among 410,000; in the data active = max activation above about 30%; note: 0% is about no effect
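Cells at 1500/well, incubated overnight, then treated with pinned compounds (dopamine as control) for 90 min at 37 degrees C. DiscoveRx reagent added for 30 - 60 minutes at room temperature; luminescence read.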
a7 integrin act: qHTS for Activators of Integrin-Mediated Alleviation for Muscular Dystrophy | alpha7betagal myoblasts, beta-gal FDG fluorescence, 48 h | Potency, µM (doses to about 38.3 µM), for inactives: top-dose activation, usual class: activators | hit rate 0.064% among 350,000;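 note: potency is the fitted concentration of half-maximal effect; 100% = response of the positive control SU9516; nearly all actives have a fitted effect of over 60% in size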
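alpha7betagal+/- myoblasts (passage 13, 250/well) treated 48 h at 37C with compounds at 1:260 dilution of DMSO stock. Lysed, then beta-galactosidase activity read as FDG fluorescence (ex 480/em 540) after 30 min, with pre-read for autofluorescence.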
IDH1 R132H inh: qHTS for Inhibitors of mutant isocitrate dehydrogenase 1 (IDH1): qHTS; hit rate 0.093% among 390,000; Isocitrate dehydrogenase [NADP] cytoplasmic (Homo sapiens), O75874; IDH1-R132H enzyme, NADPH consumption, diaphorase/resazurin fluorescence; Potency, µM (highest dose often 76.6 µM), for inactives: at the highest dose activity change, negative = inhibition, usual class: inhibitors; note: potency is the fitted concentration of half-maximal effect; % is set by controls: 0 for no effect and ±100 for the full control effect; nearly all actives have a fitted effect of over 65% in size
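IDH1-R132H (0.5 ug/mL dispensed) in pH 7.5 Tris buffer was preincubated 30 min with compound, then given a substrate mix of 0.016 mM NADPH and 2 mM alpha-KG for 80 min at room temperature; remaining NADPH was read by diaphorase/resazurin fluorescence.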
B2AR arrestin: qHTS assay of beta-arrestin-biased ligands of beta2-adrenergic receptor. AID 492947, 2010. hit rate 0.02% among 330,000. Beta-2 adrenergic receptor (Homo sapiens), P07550. Potency, µM (top dose mostly 46.1 µM), for inactives: at the highest dose activation, actives largely listed as activators. beta-arrestin recruitment to beta2AR, cell-based reporter;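 note: potency is the fitted concentration of half-maximal effect; 0% = DMSO controls and full agonism = EC100 isoproterenol or metaproterenol; nearly all actives have a fitted effect of over 65% in size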
Target sequence (P07550 whole entry, looked up): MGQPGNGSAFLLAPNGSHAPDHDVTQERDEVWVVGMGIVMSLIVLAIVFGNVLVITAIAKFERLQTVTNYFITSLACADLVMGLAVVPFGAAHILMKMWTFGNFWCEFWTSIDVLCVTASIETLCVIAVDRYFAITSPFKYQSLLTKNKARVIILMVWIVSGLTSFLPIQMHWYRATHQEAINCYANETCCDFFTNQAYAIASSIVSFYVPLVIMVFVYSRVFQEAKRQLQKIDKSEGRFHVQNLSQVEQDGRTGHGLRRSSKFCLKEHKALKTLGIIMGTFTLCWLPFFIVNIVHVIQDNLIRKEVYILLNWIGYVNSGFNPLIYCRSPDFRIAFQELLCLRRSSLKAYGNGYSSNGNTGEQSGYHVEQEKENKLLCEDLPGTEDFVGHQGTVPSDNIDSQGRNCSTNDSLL
IDH1 autofl: qHTS for Inhibitors of mutant isocitrate dehydrogenase 1 (IDH1): Cherrypicks Autofluorescence Interference; shares compounds with IDH1 R132H inh; Resorufin detection reagent fluorescence interference, cell-free; inhibition of signal, % at 51.2 µM; 750 tested, under 10 active;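 note: 0% = wells with normal resorufin and full inhibition = wells lacking resorufin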
IDH1 WT: qHTS for Inhibitors of mutant isocitrate dehydrogenase 1 (IDH1): Cherrypicks in WT IDH1; WT IDH1 enzyme, NADPH diaphorase/resazurin fluorescence; Potency, µM (titrated, usually from 115 µM), for the others: at the highest dose activity change, negative = inhibition, usual class: inhibitors; shares compounds with IDH1 R132H inh; hit rate 9% among 750; AID 623995, 2012;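 note: potency is the fitted concentration of half-maximal effect; 0% = full WT IDH1 enzyme control and full inhibition = no enzyme wells; nearly all actives have a fitted effect of over 55% in size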
IDH1 R132H conf: qHTS for Inhibitors of mutant isocitrate dehydrogenase 1 (IDH1): Confirmation of Cherrypicks | shares compounds with IDH1 R132H inh | IDH1 R132H enzyme, NADPH diaphorase/resazurin fluorescence | Potency, µM (doses to about 76.6 µM), for inactives: at the highest dose activity change, negative = inhibition, actives largely listed as inhibitors | hit rate 83% among 750 | AID 624002, 2012; note: potency is the fitted concentration of half-maximal effect; nearly all actives have a fitted effect of over 50% in size
Numbers without * were called inactive; ? = inconclusive; nt = no result given. The list is not random: actives were taken first. Their share in the collection is about 2.9%. Unless noted, calls come from the whole dose curve; as a rule, active = well fitted curve in the direction sought with a large enough effect; inconclusive = small, poorly fitted or top-dose-only effect, or another doubt; inactive = no such curve, though single readings can be large; an effect the other way counts as inactive or inconclusive.

SMILES	D3 antag	D3 ag	a7 integrin act	IDH1 R132H inh	B2AR arrestin	IDH1 autofl	IDH1 WT	IDH1 R132H conf
CC(C)(C)c1ccc2c(c1)C(=O)c1ccccc1C2=O	-5.5	17.7	-26.4%	-2.4%	0.3%	nt	nt	nt
C[C@@]12CCC[C@H]1[C@@H]1CC[C@H]3C[C@@H](O)CC[C@]3(C)[C@H]1CC2	nt	2.6	nt	nt	nt	nt	nt	nt
COc1ccc2oc(=O)cc(CN3CCN(C(=O)c4ccccc4)CC3)c2c1	nt	6.4	nt	6.9%	nt	nt	nt	nt
O=C(CSCc1ccc(F)cc1)N1CCc2c([nH]c3ccccc23)C1c1ccc(F)cc1 (configuration not stated)	nt	3.9	nt	-9.3%	nt	nt	nt	nt
CC(CNC(=O)c1sc2ncccc2c1-n1cccc1)c1ccccc1 (configuration not stated)	nt	9.4	nt	-2.2%	nt	nt	nt	nt
CC/C(=C\C1CCCCC1)C(NP(=O)(c1ccccc1)c1ccccc1)c1ccccc1 (configuration not stated)	?	-1.0	14.5%	28.2µM*	-0.7%	-7.4	1.4%	22.4µM*
CN1/C(=C\C=N\O)C(C)(C)c2ccccc21	-12.7	2.1	9.6%	-0.3%	3.3%	nt	nt	nt
CC(C)NC1CCC(Nc2ccnc3cc(Cl)ccc23)CC1 (configuration not stated)	-3.4	-2.9	-71.3%	2.8%	nt	nt	nt	nt
CCCOc1ccc(C2C(C(=O)c3ccc(C)o3)=C(O)C(=O)N2Cc2ccco2)cc1OCC (configuration not stated)	-2.6	-6.8	43.1%	52.1µM*	-0.5%	-1.5	5.5%	?
O=c1cc(O)c2ccccc2n1Cc1ccccc1F	12.0	2.5	-29.2%	-4.0%	0.2%	nt	nt	nt
Cc1ccc(Cl)cc1N1CCN(C(=O)c2ccc3nc(N4CCC(C)CC4)sc3c2)CC1	nt	3.0	nt	-0.8%	nt	nt	nt	nt
O=C(c1ccc(Cl)cc1)c1c[nH]c(C(=O)C(Cl)(Cl)Cl)c1	5.4	-14.3	-18.8%	?	-0.1%	-10.9	1.5%	25.1µM*
Cc1ccc(C)c(N2CCN(C(=O)C3CCN(c4nc(C)cc(C)n4)CC3)CC2)c1	110.0	17.8	?	3.3%	-0.1%	nt	nt	nt
COC(=O)[C@@]12CCCCN1[C@H](c1ccc(-c3ccc4c(c3)OCO4)c(OC)c1)[C@@H]1C(=O)N(C)C(=O)[C@@H]12	-4.9	-8.2	19.4%	?	0.0%	10.0	2.6%	11.2µM*
Cc1c(/C=N/NC(=O)c2cc(=O)[nH]c(=O)[nH]2)c2ccccn2c1C(=O)c1ccccc1	16.9	12.1	2.6%	?	0.1%	-2.0	?	14.1µM*
CC1(C)[C@@H](OC(=O)CCC(=O)O)CC[C@]2(C)[C@H]3C(=O)C=C4[C@@H]5C[C@@](C)(C(=O)O)CC[C@]5(C)CC[C@@]4(C)[C@]3(C)CC[C@@H]12	nt	-5.0	nt	nt	nt	nt	nt	nt
O=C(NC1CCCC1)C(c1ccccc1)N(Cc1ccco1)C(=O)Cc1cccs1 (configuration not stated)	42.4	1.0	-3.1%	?	-0.1%	-5.2	1.9%	28.2µM*
Cc1ccc(CNC(=O)Nc2cc(C(=O)NCc3ccc(C(C)C)cc3)ccc2N2CCCC2)cc1	nt	-1.0	nt	27.3%	nt	nt	nt	nt
COCCN1C(=O)c2[nH]nc(-c3cc(C)ccc3O)c2C1c1ccc(C(C)C)cc1 (configuration not stated)	nt	2.7	nt	?	nt	-2.7	-2.4%	31.6µM*
O=C1CN(c2nc(-c3cccs3)nc3sc4c(c23)CCCC4)CCN1	18.2	7.2	-11.2%	52.1µM*	2.9%	-14.3	?	28.2µM*
COc1c(OC(C)=O)ccc(/C=C/c2ccc3ccccc3n2)c1[N+](=O)[O-]	-27.5	11.3	-44.1%	?	-0.4%	-14.9	2.2%	31.6µM*
C=C1CC[C@H](O)CC1=C/C=C1\CCC[C@]2(C)[C@@H]([C@H](C)CCCC(C)(C)O)CC[C@@H]12	nt	-0.6	nt	nt	nt	nt	nt	nt
O=C(COc1ccccc1/C=C\c1[nH]c(=O)[nH]c(=O)c1[N+](=O)[O-])Nc1ccccc1	-12.4	1.3	8.1%	41.4µM*	-0.4%	-1.0	?	39.8µM*
OC(COc1ccc(OCC(O)CN2CCCCC2)cc1)CN1CCCCC1 (configuration not stated)	-1.0	-4.3	-16.9%	3.6%	-0.9%	nt	nt	nt
COc1cc(C2c3c(-c4cc(C)ccc4O)n[nH]c3C(=O)N2CCCO)ccc1OCCC(C)C (configuration not stated)	nt	7.8	nt	39.8µM*	nt	-0.7	-11.3%	25.1µM*
SMILES	D3 antag	D3 ag	a7 integrin act	IDH1 R132H inh	B2AR arrestin	IDH1 autofl	IDH1 WT	IDH1 R132H conf
COc1ccccc1C1CC(c2ccc(Br)cc2)=NN1C(=O)c1cccnc1 (configuration not stated)	-10.6	-1.0	-21.0%	46.5µM*	5.7%	0.3	-4.9%	22.4µM*
Cc1ccc(C(=O)Nc2ccc(Br)cc2)cc1S(=O)(=O)NCc1ccccc1	nt	-7.3	nt	-13.1%	nt	nt	nt	nt
C=CCn1c(SCC(=O)N2CCN(C(=O)c3ccco3)CC2)nc2sc(CC)cc2c1=O	-3.9	-4.3	23.1%	?	0.1%	-1.4	14.4%	17.8µM*
COc1ccc(-c2nc3sc(CCNC(=O)c4cc(OC)c(OC)c(OC)c4)c(C)n3n2)cc1	nt	-4.0	nt	12.8%	nt	nt	nt	nt
CNC(=O)/C(C#N)=C/c1c(N(Cc2ccccc2)Cc2ccccc2)nc2c(C)cccn2c1=O	-19.1	-2.7	-26.3%	52.1µM*	0.2%	-1.5	1.9%	14.1µM*
Cc1ccc[n+](CC(=O)Nc2c(Cl)cc(Cl)cc2Cl)c1	-17.0	-2.9	6.0%	-1.9%	0.1%	nt	nt	nt
